This passage reports activity change, positive = activation, Potency and outcome results from PubChem BioAssay (NCATS).

Experiment [1] concerns the target Cytochrome P450 3A4 (Homo sapiens) (UniProt P08684). Kind of experiment: qHTS Assay for Activators of Cytochrome P450 3A4 (AID 885). Further: nearly all actives have a fitted effect of over 65% in size. The conditions noted are these: recombinant CYP3A4, Luciferin-PPXE luminescence, 60 min; series mostly up to 57.1 µM. In outline:
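Human CYP3A4 dealkylates Luciferin-PPXE to luciferin, which luciferase detection converts to light. Substrate was at its KM (25uM), buffer 200mM KPO4, reaction 60 min at RT.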

For experiment [2], the target named is Cytochrome P450 2C19 (Homo sapiens) (UniProt P33261). As to the kind of experiment: qHTS Assay for Inhibitors and Substrates of Cytochrome P450 2C19 (AID 899). Further: nearly all actives have a fitted effect of over 60% in size. Further: potency means the concentration at half of the fitted maximal effect. To be noted: recombinant CYP2C19, luciferin-H EGE luminescence; series mostly up to 57.1 µM. The gist of the method: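 Signal comes from luciferase acting on luciferin released by CYP2C19-mediated hydroxylation of Luciferin-H EGE, 10uM (KM). Assay mix: 5nM enzyme, 50mM KPO4; 60 min at 37C with NADPH regeneration. Data normalized against 57uM ketoconazole.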
Sequence of Cytochrome P450 2C19 (Homo sapiens) (P33261 whole entry, looked up): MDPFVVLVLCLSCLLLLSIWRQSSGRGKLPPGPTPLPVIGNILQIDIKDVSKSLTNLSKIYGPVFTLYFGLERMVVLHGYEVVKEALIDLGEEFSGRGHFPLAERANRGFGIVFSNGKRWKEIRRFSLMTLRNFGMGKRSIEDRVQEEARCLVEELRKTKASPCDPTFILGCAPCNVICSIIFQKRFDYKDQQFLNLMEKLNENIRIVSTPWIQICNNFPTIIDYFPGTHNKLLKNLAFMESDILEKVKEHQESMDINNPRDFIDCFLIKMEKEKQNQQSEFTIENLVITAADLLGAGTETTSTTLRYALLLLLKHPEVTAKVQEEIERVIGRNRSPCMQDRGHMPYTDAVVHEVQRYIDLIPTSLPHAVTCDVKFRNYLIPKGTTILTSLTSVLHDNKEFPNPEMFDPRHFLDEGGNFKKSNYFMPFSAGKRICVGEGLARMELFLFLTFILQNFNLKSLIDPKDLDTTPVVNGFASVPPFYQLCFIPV

In experiment [3] the target is Cytochrome P450 2C9 (Homo sapiens) (UniProt P11712). As to the kind of experiment: qHTS Assay for Inhibitors and Substrates of Cytochrome P450 2C9 (AID 883). Further: nearly all actives have a fitted effect of over 60% in size. To be noted: recombinant CYP2C9, luciferin-H luminescence, 60 min; series mostly up to 57.1 µM. The gist of the method: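 Signal: luciferase luminescence reporting luciferin produced by CYP2C9. Conditions: 10nM enzyme, Luciferin-H 100uM at KM, 25mM KPO4, 37C, 60 min NADPH-driven reaction. Reference: 57uM sulphaphenazole as 100% inhibition.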
Sequence of Cytochrome P450 2C9 (Homo sapiens) (P11712 whole entry, looked up): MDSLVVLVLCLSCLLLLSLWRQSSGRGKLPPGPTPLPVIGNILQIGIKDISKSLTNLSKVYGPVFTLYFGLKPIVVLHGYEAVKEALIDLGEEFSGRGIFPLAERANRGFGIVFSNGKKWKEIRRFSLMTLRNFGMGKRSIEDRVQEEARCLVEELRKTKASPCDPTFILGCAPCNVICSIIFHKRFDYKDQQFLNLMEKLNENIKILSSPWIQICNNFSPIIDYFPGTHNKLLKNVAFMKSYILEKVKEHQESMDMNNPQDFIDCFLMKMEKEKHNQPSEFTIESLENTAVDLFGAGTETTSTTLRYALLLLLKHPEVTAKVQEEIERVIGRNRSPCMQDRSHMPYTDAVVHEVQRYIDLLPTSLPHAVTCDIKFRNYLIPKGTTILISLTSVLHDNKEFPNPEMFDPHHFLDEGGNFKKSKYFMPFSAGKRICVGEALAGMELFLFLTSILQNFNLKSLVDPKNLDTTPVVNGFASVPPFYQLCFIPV

Experiment [4] has as its target Cytochrome P450 2D6 (Homo sapiens) (UniProt P10635). Kind of experiment: qHTS Assay for Inhibitors and Substrates of Cytochrome P450 2D6 (AID 891). Further: nearly all actives have a fitted effect of over 60% in size. Further: potency means the concentration at half of the fitted maximal effect. To be noted: recombinant CYP2D6, luciferin-ME EGE luminescence; series mostly up to 57.1 µM. The gist of the method: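 Luminescent read-out of luciferin formed by 5 nM human CYP2D6 demethylating 30 uM Luciferin-ME EGE (Km level) over 60 min at room temperature after NADPH regeneration addition. Data normalized to full inhibition by 1.43 uM quinidine.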

The target of experiment [5] is Cytochrome P450 3A4 (Homo sapiens) (UniProt P08684). Kind of experiment: qHTS Assay for Inhibitors and Substrates of Cytochrome P450 3A4 (AID 884). Further: nearly all actives have a fitted effect of over 50% in size. Further: potency means the concentration at half of the fitted maximal effect. To be noted: recombinant CYP3A4, Luciferin-PPXE luminescence; series mostly up to 57.1 µM. In outline:
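Luminescent readout of luciferin produced by CYP3A4 (20 nM) dealkylation of Luciferin-PPXE, 25 uM (its KM). NADPH-driven reaction ran 60 min at RT after 10 min compound preincubation; data scaled to 57 uM ketoconazole as 100% inhibition.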

A short description of experiment [6]: Confirmation and Secondary Assay for Modulators of Hemoglobin Beta Chain Splicing at IVS2 654 locus (AID 910).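 Further: HeLa cells stably carrying EGFP split by mutant beta-globin IVS2-654 intron.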 To be noted: HeLa EGFP-654 splicing reporter, GFP fluorescence, 48 h; series mostly up to 46.1 µM. The gist of the method:
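HeLa cells stably expressing EGFP interrupted by β-globin IVS2-654 intron, seeded overnight in Opti-MEM/2% FCS, then treated 2 days at 37 °C. Restored splicing read as total peak GFP intensity per well by laser scanning cytometry (488 nm excitation, 500–520 nm emission); 500 nM antisense PNA as control.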

The structures appear in SMILES notation. Results filed as inconclusive are left out. Entries that show only a call come without a potency. Calls of active or inactive are those of the source. The call rests on the fitted dose curve; in most records, active means well fitted curve in the direction sought with a large enough effect; inconclusive means small, poorly fitted or top-dose-only effect, or another doubt; inactive means no such curve, though single readings can be large; an effect the other way counts as inactive or inconclusive.

Sequence of Cytochrome P450 3A4 (Homo sapiens) (P08684 whole entry, looked up): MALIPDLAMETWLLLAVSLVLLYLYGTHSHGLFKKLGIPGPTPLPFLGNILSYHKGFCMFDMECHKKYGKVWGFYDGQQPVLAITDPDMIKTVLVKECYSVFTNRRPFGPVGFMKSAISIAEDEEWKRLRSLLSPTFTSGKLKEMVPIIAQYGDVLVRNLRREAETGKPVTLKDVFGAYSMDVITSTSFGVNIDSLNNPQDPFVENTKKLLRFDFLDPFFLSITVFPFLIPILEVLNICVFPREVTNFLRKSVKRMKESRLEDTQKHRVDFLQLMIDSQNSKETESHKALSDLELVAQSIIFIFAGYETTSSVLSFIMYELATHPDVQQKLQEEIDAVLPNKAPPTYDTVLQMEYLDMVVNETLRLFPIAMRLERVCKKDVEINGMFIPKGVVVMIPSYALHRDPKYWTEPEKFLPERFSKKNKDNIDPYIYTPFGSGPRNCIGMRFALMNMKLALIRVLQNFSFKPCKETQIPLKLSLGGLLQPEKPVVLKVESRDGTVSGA
Sequence of Cytochrome P450 2D6 (Homo sapiens) (P10635 whole entry, looked up): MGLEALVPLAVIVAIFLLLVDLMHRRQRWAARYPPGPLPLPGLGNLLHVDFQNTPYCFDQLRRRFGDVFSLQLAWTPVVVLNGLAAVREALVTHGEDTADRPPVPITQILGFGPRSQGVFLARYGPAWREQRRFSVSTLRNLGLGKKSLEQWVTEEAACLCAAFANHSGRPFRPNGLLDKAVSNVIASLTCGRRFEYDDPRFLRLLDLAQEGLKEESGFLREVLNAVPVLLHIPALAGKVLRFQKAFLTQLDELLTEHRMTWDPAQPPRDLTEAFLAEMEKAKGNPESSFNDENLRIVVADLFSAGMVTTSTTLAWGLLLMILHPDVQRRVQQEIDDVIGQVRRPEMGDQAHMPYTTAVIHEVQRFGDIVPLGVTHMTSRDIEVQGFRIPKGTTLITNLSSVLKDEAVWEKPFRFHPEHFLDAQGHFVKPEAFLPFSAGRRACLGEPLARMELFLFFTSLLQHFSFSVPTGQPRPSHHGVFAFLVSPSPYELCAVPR

Regarding `Clc1ccccc1-c1nc(-c2ccncc2)no1`, in experiment [1], the activity change, positive = activation is -40.1% [at 11.4 µM] (inactive). Besides, in experiment [2], the Potency was 63.1 nM (active).

In the case of `N=c1ccn2c(n1)O[C@H]1[C@H](O)[C@@H](CO)O[C@H]12`, the Potency result in experiment [3], in experiment [4] and in experiment [2] was “inactive” each time.

In the case of `O=C(OCc1ccccc1)c1ccccc1`, the Potency entry in experiment [5] is “inactive”. The result in experiment [6] was inactive.

For `COc1ccccc1N1CCN(CCN(C(=O)c2ccc(I)cc2)c2ccccn2)CC1`, the Potency entry in experiment [3] was “inactive”. Moreover, the Potency in experiment [4] is 3.98 µM (active).

In the case of `O=C(Nc1ccncc1)c1cc([N+](=O)[O-])ccc1Cl`, in experiment [5], the Potency is 1.26 µM (active). In addition, the Potency result in experiment [1] was “inactive”.

Regarding `Nc1ccc(C(=O)O)c(O)c1`, the result in experiment [6] was inactive.

For `O=C(/C=C/c1ccc(O)cc1)c1ccc(O)cc1O`, the compound was called inactive in experiment [6].

On to `O=c1cc(-c2ccccc2)oc2c(O)c(O)ccc12`, for which the Potency entry in experiment [1] is “inactive”. Besides, the compound was classed as inactive in experiment [6].

For `Cc1c(N)c(=O)n(-c2ccccc2)n1C`, the compound was called inactive in experiment [6].
